# Unmarked numbers belong to inactive results. Entries that show only a call come without a potency. Calls of active or inactive are those of the source. Unless noted, the call rests on the fitted dose curve.
# Experiments:
# [1] = qHTS assay for small molecule disruptors of the mitochondrial membrane potential (AID 720635; active means well fitted curve in the direction sought with a large enough effect in the repeat runs; inconclusive means weak or mixed curves; inactive means no such curve, though single readings can be large; an effect the other way counts as inactive or inconclusive; further: potency means the concentration at half of the fitted maximal effect); settings: HepG2 mitochondrial membrane potential, Mito-MPS dye ratio; series mostly up to 83.2 µM
# How it was run: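 HepG2 cells (2,000/well) attached overnight at 37C, then took compound for 1 hr at 37C, 5% CO2. Mito-MPS dye was added for 30 min; fluorescence was read at 490/535 nm (monomers) and 540/590 nm (aggregates).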
# [2] = qHTS assay to test for compound auto fluorescence at 535 nm (green) in HepG2 cells (AID 720675; active means well fitted curve in the direction sought with a large enough effect in the repeat runs; inconclusive means weak or mixed curves; inactive means no such curve, though single readings can be large; an effect the other way counts as inactive or inconclusive); settings: green autofluorescence 485/535 nm, 1 h; series mostly up to 46 µM
# [3] = qHTS assay to test for compound auto fluorescence at 590 nm (red) in HepG2 cell free culture (AID 720684; active means well fitted curve in the direction sought with a large enough effect in the repeat runs; inconclusive means weak or mixed curves; inactive means no such curve, though single readings can be large; an effect the other way counts as inactive or inconclusive); settings: cell-free medium autofluorescence, red 540/590 nm; series mostly up to 46 µM
# How it was run: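 Ex 540 / Em 590 nm read of compound in cell-free MEM (10% FBS). Rose Bengal sodium reference.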
# [4] = qHTS assay to test for compound auto fluorescence at 460 nm (blue) in HepG2 cell free culture (AID 720685; active means well fitted curve in the direction sought with a large enough effect in the repeat runs; inconclusive means weak or mixed curves; inactive means no such curve, though single readings can be large; an effect the other way counts as inactive or inconclusive); settings: Cell-free culture medium, blue autofluorescence 405/460 nm; series mostly up to 46 µM
# How it was run: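 Cell-free plates of MEM plus 10% FBS received 23 nL compound or DMSO vehicle; blue-channel (405/460 nm) intensity scored against triamterene as reference fluorophore.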
# [5] = qHTS assay to test for compound auto fluorescence at 535 nm (green) in HepG2 cell free culture (AID 720686; active means well fitted curve in the direction sought with a large enough effect in the repeat runs; inconclusive means weak or mixed curves; inactive means no such curve, though single readings can be large; an effect the other way counts as inactive or inconclusive); settings: Cell-free medium, green autofluorescence 485/535 nm; series mostly up to 46 µM
# [6] = qHTS assay to test for compound auto fluorescence at 460 nm (blue) in HepG2 cells (AID 720687; active means well fitted curve in the direction sought with a large enough effect in the repeat runs; inconclusive means weak or mixed curves; inactive means no such curve, though single readings can be large; an effect the other way counts as inactive or inconclusive); settings: autofluorescence 405/460 nm, 1 h; series mostly up to 46 µM
# How it was run: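 Cells (2,000/well in MEM with 10% FBS) attached overnight at 37 C, then were exposed to compound or DMSO for 1 hr at 37 C, 5% CO2. Fluorescence read at Ex/Em 405/460 nm, expressed as triamterene-equivalent signal.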
# [7] = qHTS assay to identify small molecule antagonists of the androgen receptor (AR) signaling pathway - cell viability counter screen (AID 743033; active means well fitted curve in the direction sought with a large enough effect in the repeat runs; inconclusive means weak or mixed curves; inactive means no such curve, though single readings can be large; an effect the other way counts as inactive or inconclusive; further: potency means the concentration at half of the fitted maximal effect; nearly all actives have a fitted effect of over 45% in size); settings: AR-bla HEK293 viability, CellTiter-Glo luminescence, 16 h; series mostly up to 58.5 µM
# [8] = qHTS assay to identify small molecule antagonists of the androgen receptor (AR) signaling pathway using the MDA cell line - cell viability counter screen (AID 743041; active means well fitted curve in the direction sought with a large enough effect in the repeat runs; inconclusive means weak or mixed curves; inactive means no such curve, though single readings can be large; an effect the other way counts as inactive or inconclusive; further: nearly all actives have a fitted effect of over 45% in size; further: potency means the concentration at half of the fitted maximal effect); settings: MDA-kb2 viability, CellTiter-Fluor, 16 h, cells co-treated with R1881 androgen agonist; series mostly up to 70.3 µM
# How it was run: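 In this qHTS counter assay, fluorescence intensity after CellTiter-Fluor addition indicated viability of MDA-kb2 AR-luc cells given compounds and R1881 for 16 h at 37C.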
# [9] = qHTS assay to identify small molecule antagonists of the thyroid receptor (TR) signaling pathway - cell viability counter screen (AID 743064; active means well fitted curve in the direction sought with a large enough effect in the repeat runs; inconclusive means weak or mixed curves; inactive means no such curve, though single readings can be large; an effect the other way counts as inactive or inconclusive; further: nearly all actives have a fitted effect of over 50% in size; further: potency means the concentration at half of the fitted maximal effect); settings: GH3.TRE-Luc viability, CellTiter-Fluor, 24 h; series mostly up to 70.3 µM
# How it was run: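 Fluorescence from CellTiter-Fluor, added after 23.5 h exposure at 37 °C, reported viability of GH3.TRE-Luc cells co-treated with compound and 1 nM T3. Measured in the same wells as the luciferase TR readout.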
# [10] = qHTS assay to identify small molecule antagonists of the thyroid receptor (TR) signaling pathway (AID 743065; active means well fitted curve in the direction sought with a large enough effect in the repeat runs; inconclusive means weak or mixed curves; inactive means no such curve, though single readings can be large; an effect the other way counts as inactive or inconclusive; further: nearly all actives have a fitted effect of over 55% in size; further: potency means the concentration at half of the fitted maximal effect); settings: GH3.TRE-Luc, T3-stimulated luciferase inhibition, 23.5 h; series mostly up to 70.3 µM
# How it was run: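 GH3.TRE-Luc rat pituitary cells carrying two TR response elements driving luciferase were plated for 4 h, given compound plus 1 nM T3 (final), and incubated 23.5 h at 37 C. ONE-Glo luminescence measured reporter inhibition; CellTiter-Fluor fluorescence tracked cytotoxicity.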
# [11] = target: Estrogen receptor (Homo sapiens) (UniProt P03372); assay: qHTS assay to identify small molecule agonists of the estrogen receptor alpha (ER-alpha) signaling pathway (AID 743075); settings: HEK293 ER-alpha-UAS-bla, beta-lactamase FRET ratio, 18 h; series mostly up to 70.1 µM;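 further: HEK293 GripTite cells with ER-alpha and UAS-driven beta-lactamase reporter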; further: potency means the concentration at half of the fitted maximal effect
# [12] = target: Glucocorticoid receptor (Homo sapiens) (UniProt P04150); assay: qHTS assay to identify small molecule agonists of the glucocorticoid receptor (GR) signaling pathway (AID 720691; active means well fitted activation curve with a large enough effect in the signal ratio in the repeat runs, not every such curve was filed as active; inconclusive means weak or mixed curves, or effect the other way; inactive means no such curve, though single readings can be large or run the other way; the % refers to the signal ratio); settings: GR-bla HeLa, beta-lactamase reporter ratio, 18 h; series mostly up to 62.4 µM
# How it was run: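 Steps: seed GR-bla HeLa cells, incubate 4 h at 37 C/5% CO2; pin-transfer DMSO-dissolved compounds; incubate 18 h at 37 C; add LiveBLAzer B/G FRET substrate; after 2 h at room temperature, measure fluorescence.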
# [13] = qHTS assay for identifying genotoxic compounds that show differential cytotoxicity against isogenic chicken DT40 cell lines with known DNA damage response pathways - wild type cell line (AID 743012; active means well fitted curve in the direction sought with a large enough effect in the repeat runs; inconclusive means weak or mixed curves; inactive means no such curve, though single readings can be large; an effect the other way counts as inactive or inconclusive; further: nearly all actives have a fitted effect of over 60% in size); settings: DT40 wild type chicken cells viability, CellTiter-Glo, 40 h; series mostly up to 68.4 µM
# How it was run: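 Cytotoxicity in repair-proficient parental chicken DT40 cells serves as the comparator for Rad54/Ku70- and Rev3-deficient lines. Cells were exposed to compounds for 40 h at 37 C/5% CO2, and ATP-based luminescence (CellTiter-Glo) measured viability.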
# [14] = test system: thyroid hormone receptor (rat, GH3 cells); assay: qHTS assay to identify small molecule agonists of the thyroid receptor (TR) signaling pathway (AID 743066); settings: GH3.TRE-Luc cells, TR agonist luciferase, 24 h; series mostly up to 83.9 µM
# [15] = target: Estrogen receptor (Homo sapiens) (UniProt P03372); assay: qHTS assay to identify small molecule agonists of the estrogen receptor alpha (ER-alpha) signaling pathway using the BG1 cell line (AID 743079; active means well fitted curve in the direction sought with a large enough effect in the repeat runs; inconclusive means weak or mixed curves; inactive means no such curve, though single readings can be large; an effect the other way counts as inactive or inconclusive; further: nearly all actives have a fitted effect of over 20% in size); settings: BG1Luc4E2 cells, ERE-luciferase agonist, 22 h; series mostly up to 70.3 µM
# [16] = qHTS assay to identify small molecule antagonists of the estrogen receptor alpha (ER-alpha) signaling pathway using the BG1 cell line (AID 743080); settings: BG1Luc4E2 ERE-luciferase antagonist mode, luminescence; series mostly up to 70.3 µM;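 further: BG1 cells stimulated with 17beta-estradiol alongside compound; nearly all actives have a fitted effect of over 25% in size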
# How it was run: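 Readout is ONE-Glo luminescence, taken 30 min at room temperature after reagent addition, preceded by a CellTiter-Fluor viability read; BG1-Luc-4E2 cells had received compound and 17beta-estradiol for 21.5 h at 37 C.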
# [17] = qHTS assay to identify small molecule antagonists of the estrogen receptor alpha (ER-alpha) signaling pathway using the BG1 cell line - cell viability counter screen (AID 743081; active means well fitted curve in the direction sought with a large enough effect in the repeat runs; inconclusive means weak or mixed curves; inactive means no such curve, though single readings can be large; an effect the other way counts as inactive or inconclusive;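 further: compound given together with 17beta-estradiol as the ER stimulus; nearly all actives have a fitted effect of over 45% in size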); settings: BG1Luc4E2 viability, CellTiter-Fluor, 22 h; series mostly up to 70.3 µM
# [18] = target: Acetylcholinesterase (Homo sapiens) (UniProt P22303); assay: Acetylcholinesterase (AChE) small molecule antagonists: enzyme-based qHTS assay (AID 1347397); settings: Potency: AChE enzyme activity inhibition; outcome: AChE enzyme activity inhibition; series mostly up to 115 µM; further: nearly all actives have a fitted effect of over 55% in size; further: potency means the concentration at half of the fitted maximal effect
# How it was run: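 Compound or DMSO vehicle was pin-transferred onto recombinant human AChE (50 mU/mL as dispensed) and left 30 min at room temperature. Acetylthiocholine with DTNB then started the reaction, read colorimetrically 10 min later.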
# [19] = target: Acetylcholinesterase (Homo sapiens) (UniProt P22303); assay: Acetylcholinesterase (AChE) small molecule antagonists: fluorescence cell-based qHTS assay (AID 1347398); settings: SH-SY5Y cells; Potency: AChE activity; outcome: AChE activity; series mostly up to 115 µM; further: nearly all actives have a fitted effect of over 50% in size; further: potency means the concentration at half of the fitted maximal effect
# How it was run: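 Using neuroblastoma SH-SY5Y cells as the enzyme source, test chemicals are preincubated 30 min at 37 C; AChE-driven acetylthiocholine cleavage is then quantified by thiocholine-dependent Thiolite Green fluorescence after 40 min at room temperature.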
# Chain of Acetylcholinesterase (Homo sapiens) (P22303 whole entry, looked up): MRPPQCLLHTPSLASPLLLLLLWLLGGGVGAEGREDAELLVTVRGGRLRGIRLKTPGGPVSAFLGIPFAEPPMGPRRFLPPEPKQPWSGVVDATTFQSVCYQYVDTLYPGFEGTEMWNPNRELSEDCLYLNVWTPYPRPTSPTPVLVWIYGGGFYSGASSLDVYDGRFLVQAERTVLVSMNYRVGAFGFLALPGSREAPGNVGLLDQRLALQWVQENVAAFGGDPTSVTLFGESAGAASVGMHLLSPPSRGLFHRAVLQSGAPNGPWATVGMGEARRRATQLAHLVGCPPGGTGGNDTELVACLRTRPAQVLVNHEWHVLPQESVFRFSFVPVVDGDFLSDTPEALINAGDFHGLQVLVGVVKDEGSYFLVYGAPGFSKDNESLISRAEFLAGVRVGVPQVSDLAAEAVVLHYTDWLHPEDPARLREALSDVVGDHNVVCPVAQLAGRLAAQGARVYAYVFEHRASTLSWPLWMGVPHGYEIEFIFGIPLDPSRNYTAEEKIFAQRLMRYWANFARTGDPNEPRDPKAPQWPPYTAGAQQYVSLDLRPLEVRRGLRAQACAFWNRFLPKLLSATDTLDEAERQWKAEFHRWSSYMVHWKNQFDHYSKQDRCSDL
# Chain of Estrogen receptor (Homo sapiens) (P03372 whole entry, looked up): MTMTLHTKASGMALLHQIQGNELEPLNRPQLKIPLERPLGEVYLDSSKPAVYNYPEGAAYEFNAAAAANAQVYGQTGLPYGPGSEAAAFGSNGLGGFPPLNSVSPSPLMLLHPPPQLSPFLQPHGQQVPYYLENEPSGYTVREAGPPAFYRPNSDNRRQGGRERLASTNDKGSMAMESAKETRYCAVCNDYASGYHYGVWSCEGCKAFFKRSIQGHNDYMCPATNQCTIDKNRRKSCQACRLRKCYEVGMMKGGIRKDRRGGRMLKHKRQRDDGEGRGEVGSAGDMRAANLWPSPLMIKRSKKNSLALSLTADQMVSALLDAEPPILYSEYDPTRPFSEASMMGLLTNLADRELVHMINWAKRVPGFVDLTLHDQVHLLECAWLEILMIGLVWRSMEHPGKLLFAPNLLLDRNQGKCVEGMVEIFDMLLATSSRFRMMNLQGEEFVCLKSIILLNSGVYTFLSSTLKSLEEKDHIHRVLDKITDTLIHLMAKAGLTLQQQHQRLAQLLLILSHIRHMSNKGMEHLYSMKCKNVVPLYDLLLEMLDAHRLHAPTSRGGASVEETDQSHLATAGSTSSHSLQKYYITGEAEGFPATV
# Chain of Glucocorticoid receptor (Homo sapiens) (P04150 whole entry, looked up): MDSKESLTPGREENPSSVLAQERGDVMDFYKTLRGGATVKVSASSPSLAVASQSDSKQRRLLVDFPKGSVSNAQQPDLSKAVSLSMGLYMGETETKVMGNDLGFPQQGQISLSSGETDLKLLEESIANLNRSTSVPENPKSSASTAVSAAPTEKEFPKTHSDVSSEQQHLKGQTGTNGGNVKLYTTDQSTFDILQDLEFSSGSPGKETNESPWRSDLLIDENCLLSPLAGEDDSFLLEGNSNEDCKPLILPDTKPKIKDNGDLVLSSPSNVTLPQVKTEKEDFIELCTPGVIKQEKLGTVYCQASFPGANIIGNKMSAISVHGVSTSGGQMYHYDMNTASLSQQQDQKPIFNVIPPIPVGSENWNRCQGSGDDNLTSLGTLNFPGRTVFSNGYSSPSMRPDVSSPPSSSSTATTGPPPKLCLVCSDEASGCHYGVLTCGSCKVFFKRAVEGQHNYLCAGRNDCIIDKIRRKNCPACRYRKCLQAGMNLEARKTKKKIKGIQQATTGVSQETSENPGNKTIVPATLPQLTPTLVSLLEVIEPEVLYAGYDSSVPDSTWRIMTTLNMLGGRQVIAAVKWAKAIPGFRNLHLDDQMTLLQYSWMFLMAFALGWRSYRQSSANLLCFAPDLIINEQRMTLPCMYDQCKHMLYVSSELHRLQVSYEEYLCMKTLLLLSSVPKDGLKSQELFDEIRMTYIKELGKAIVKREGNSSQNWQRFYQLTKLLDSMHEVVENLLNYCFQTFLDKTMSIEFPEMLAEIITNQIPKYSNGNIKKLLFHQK
smiles,measurement,setting,value
COC(=O)[C@]12CCC(C)(C)C[C@H]1[C@H]1C(=O)C=C3[C@@]4(C)C=C(C#N)C(=O)C(C)(C)[C@@H]4CC[C@@]3(C)[C@]1(C)CC2,Potency,[1],3.76 µM (active)
same,Potency,[2],inactive
same,outcome,[3],inactive
same,Potency,[4],inactive
same,Potency,[5],inactive
same,Potency,[6],inactive
same,Potency,[7],4.25 µM (active)
same,Potency,[8],6.68 µM (active)
same,Potency,[9],1.68 µM (active)
same,Potency,[10],0.473 µM (active)
same,Potency,[11],3.01 µM [inconclusive] (active)
O=P1(N(CCCl)CCCl)NC(OO)CCO1 (stereo unspecified),Potency,[1],inactive
same,outcome,[3],inactive
same,Potency,[4],inactive
same,Potency,[6],inactive
same,Potency,[12],inactive
same,Potency,[13],inactive
same,Potency,[8],inactive
same,Potency,[9],inactive
same,Potency,[10],inactive
same,Potency,[14],inactive
same,Potency,[11],inactive
same,Potency,[15],inactive
same,Potency,[16],inactive
same,Potency,[17],inactive
CC(=O)OC(C)=O,Potency,[18],inactive
same,Potency,[19],inactive
c1coc(CNc2ncnc3nc[nH]c23)c1,Potency,[18],inactive
same,Potency,[19],inactive
Cc1ccc(S(=O)(=O)NC2CCCCC2)cc1,Potency,[18],inactive
same,Potency,[19],inactive
Oc1cccc(-c2c3nc(c(-c4cccc(O)c4)c4ccc([nH]4)c(-c4cccc(O)c4)c4nc(c(-c5cccc(O)c5)c5ccc2[nH]5)CC4)C=C3)c1,Potency,[18],inactive
same,Potency,[19],inactive
COC(=O)C1=C(C)NC(C)=C(C(=O)OC)C1c1ccccc1[N+](=O)[O-],Potency,[18],inactive
same,Potency,[19],inactive
CC(=O)SC[C@@H](C)C(=O)N1CCC[C@H]1C(=O)N[C@@H](Cc1ccccc1)C(=O)O,Potency,[18],inactive
same,Potency,[19],inactive
C=CC(=O)OCC(CO)(COCC(COC(=O)C=C)(COC(=O)C=C)COC(=O)C=C)COC(=O)C=C,Potency,[18],inactive
COc1ccc(-c2nc3ccc(C4=NNC(=O)CC4C)cc3[nH]2)cc1 (stereo unspecified),Potency,[18],inactive
Nc1cc(Cl)c([N+](=O)[O-])cc1O,Potency,[18],inactive
same,Potency,[19],inactive
COC(=O)C1=C(C)NC(C)=C(C(=O)OCCN(C)Cc2ccccc2)C1c1cccc([N+](=O)[O-])c1 (stereo unspecified),Potency,[18],inactive
CC1(C)[C@H](C(=O)O)N2C(=O)C[C@H]2S1(=O)=O,Potency,[18],inactive
same,Potency,[19],inactive
NCCNCCNCCNCCN,Potency,[18],inactive
same,"activity change, negative = inhibition",[19],0.135% [at 10.5 µM]
C=C(C)C(=O)OCCOCCOCCOCCOC(=O)C(=C)C,Potency,[18],inactive
same,Potency,[19],inactive
C=C1C(CCl)(CCl)C2(Cl)C(Cl)C(Cl)C1(Cl)C2(Cl)Cl (stereo unspecified),Potency,[18],inactive
same,Potency,[19],inactive
Cc1cc(Br)ccc1NC(=O)CCl,Potency,[18],inactive
same,Potency,[19],inactive
Cc1ccc(N=Nc2c(O)c(C(=O)O)cc3ccccc23)c(S(=O)(=O)O)c1,Potency,[18],inactive
same,Potency,[19],inactive
Cc1cc(CCCOc2c(C)cc(-c3noc(C(F)(F)F)n3)cc2C)on1,Potency,[18],inactive
same,Potency,[19],inactive
O=c1[nH]c(=O)n([C@H]2C[C@H](O)[C@@H](CO)O2)cc1Br,Potency,[18],inactive
same,Potency,[19],inactive
CC(C)(C)NC(=O)[C@@H]1C[C@@H]2CCCC[C@@H]2CN1C[C@@H](O)[C@H](Cc1ccccc1)NC(=O)[C@H](CC(N)=O)NC(=O)c1ccc2ccccc2n1,Potency,[18],inactive
same,Potency,[19],inactive
CN(C)CCCN1c2ccccc2Sc2ccc(C(F)(F)F)cc21,Potency,[18],inactive
same,Potency,[19],inactive
Cc1cccc(C)c1O,Potency,[18],inactive
same,Potency,[19],inactive
O=C1CN(/N=C/c2ccc([N+](=O)[O-])o2)C(=O)N1,Potency,[18],inactive
same,Potency,[19],inactive
CCn1nc(C(=O)O)c(=O)c2cc3c(cc21)OCO3,Potency,[18],inactive
same,Potency,[19],inactive
CN(C)C(=O)C1(N2CCCCC2)CCN(CC[C@@]2(c3ccc(Cl)c(Cl)c3)CN(C(=O)c3ccccc3)CCO2)CC1,Potency,[18],16.7 µM (active)
same,Potency,[19],4.69 µM (active)
F/C(COc1ccc2c(c1)[nH]c1ccccc12)=C1/CN2CCC1CC2,Potency,[4],inactive
same,Potency,[6],inactive
same,Potency,[12],inactive
same,Potency,[8],inactive
same,Potency,[10],8.41 µM (active)
same,Potency,[11],inactive
same,Potency,[15],inactive
CCOC(=O)C1=C[C@]2(CC)CCCN3CCc4c(n1c1ccccc41)[C@@H]32,Potency,[18],inactive
same,Potency,[19],inactive
CC(C)(C)c1cc(O)c(C(C)(C)C)cc1O,Potency,[18],inactive
same,Potency,[19],inactive
CC(C)(C)c1ccc(C(O)CCCN2CCC(C(O)(c3ccccc3)c3ccccc3)CC2)cc1 (stereo unspecified),Potency,[18],inactive
same,Potency,[19],inactive
Nc1ccc(C(=O)N2CC3CC(CN(Cc4ccccc4)C3)C2)cc1,Potency,[18],inactive
same,Potency,[19],inactive
CC(=O)c1ccc(OCC(=O)N2CCCCC2)cc1,Potency,[18],inactive
same,Potency,[19],inactive
Cc1c(C)c2c(c(C)c1O)CC[C@@](C)(CCC[C@H](C)CCC[C@H](C)CCCC(C)C)O2,Potency,[18],inactive
same,Potency,[19],inactive
Clc1nc2ccccc2s1,Potency,[18],inactive
same,Potency,[19],inactive
COc1ccc(CCN(C)CCCC(C#N)(c2ccc(OC)c(OC)c2)C(C)C)cc1OC (stereo unspecified),Potency,[18],inactive
same,Potency,[19],inactive
CC1(C)[C@H]2CC[C@]1(C)C(=O)C2,Potency,[18],inactive
same,Potency,[19],inactive
COc1cc(Cc2cnc(N)nc2N)cc(OC)c1OC,Potency,[18],inactive
same,Potency,[19],inactive
N#[N+]c1ccc2c(S(=O)(=O)[O-])cccc2c1O,Potency,[18],inactive
same,Potency,[19],inactive
CCC(=O)Nc1cccc(N)c1,Potency,[18],inactive
same,Potency,[19],inactive
CC(C)N=C=NC(C)C,Potency,[18],inactive
same,Potency,[19],inactive
Cc1cccc(Oc2ccccc2)c1,Potency,[18],inactive
same,Potency,[19],inactive
CN1CCN(C2=Nc3cc(Cl)ccc3Nc3ccccc32)CC1,Potency,[18],inactive

# — PubChem BioAssay (Tox21)
